Records with an inconclusive call do not appear. Activity calls are given as the source filed them. Unless noted, calls come from the whole dose curve; as a rule, active = well fitted curve in the direction sought with a large enough effect in the repeat runs; inconclusive = weak or mixed curves; inactive = no such curve, though single readings can be large; an effect the other way counts as inactive or inconclusive.
Key:
[1] = qHTS assay to identify small molecule agonists of the vitamin D receptor (VDR) signaling pathway - cell viability counter screen (AID 743224); note: series mostly up to about 63 µM; nearly all actives have a fitted effect of over 50% in size
Procedure, shortened: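 VDR-bla cell line, quantitative HTS format; 16 h compound incubation (37C, 5% CO2); ATP-based CellTiter-Glo luminescence measured in the reporter assay wells.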

[2] = qHTS assay to identify small molecule antagonists of the vitamin D receptor (VDR) signaling pathway - cell viability counter screen (AID 743225); note: nearly all actives have a fitted effect of over 50% in size
Procedure, shortened: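 VDR-bla HEK 293T cells, 4 h pre-incubation at 37C, then compound plus 1-alpha,25-dihydroxyvitamin D3 (3 nM final) for 16 h. After the beta-lactamase FRET read, CellTiter-Glo was added to the same wells; luminescence after 30 min at room temperature.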

[3] = qHTS assay to identify small molecule agonists of the NFkB signaling pathway (AID 1159509; active = well fitted curve in the direction sought with a large enough effect in the signal ratio in the repeat runs, not every such curve was filed as active; the % refers to the signal ratio; note: series mostly up to about 61 µM)
Procedure, shortened: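 After overnight attachment, reporter cells received test compounds, DMSO or positive controls and were incubated 5 hr at 37 C. FRET substrate was then added for 1.5 hr at room temperature before dual-emission fluorescence reading.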

[4] = qHTS assay to identify small molecule agonists of the NFkB signaling pathway - cell viability counter screen (AID 1159515; calls by dose curve; note: series mostly up to about 61 µM; nearly all actives have a fitted effect of over 55% in size)
Procedure, shortened: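 Viability in NFkB-bla ME-180 cells was measured by CellTiter-Glo luminescence, 30 min room temperature, in wells already treated 5 hr with compounds and read for reporter FRET.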

[5] = qHTS assay to identify small molecule agonists of the endoplasmic reticulum stress response signaling pathway (AID 1159516; active = well fitted activation curve with a large enough effect in the signal ratio in the repeat runs, not every such curve was filed as active; the % refers to the signal ratio)
Procedure, shortened: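 ER stress element reporter (bla) in HeLa. 1,500 cells/well, overnight attachment; 5 hr compound; 2 hr RT substrate; dual-emission fluorescence.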

[6] = qHTS assay to identify small molecule agonists of the endoplasmic reticulum stress response signaling pathway - cell viability counter screen (AID 1159517; calls by dose curve;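 note: HeLa cells carrying an ER stress response element beta-lactamase reporter; series mostly up to about 61 µM; nearly all actives have a fitted effect of over 50% in size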)
Procedure, shortened: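 Counter-screen wells were identical to the reporter wells. Cells were plated at 1,500 per well and dosed for 5 hr, then read for luminescence 30 min after CellTiter-Glo addition.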

[7] = qHTS assay to identify small molecule antagonists of the retinoid-related orphan receptor gamma (ROR-gamma) signaling pathway - cell viability counter screen (AID 1159520); note: nearly all actives have a fitted effect of over 50% in size
Procedure, shortened: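 Tet-on ROR gamma CHO cells were given compounds for 2 hr, then doxycycline hyclate at 1 uM final, and incubated 16 hr at 37 C. Viability was measured as ATP content by CellTiter-Glo luminescence.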

[8] = biological target: Nuclear receptor ROR-gamma (Homo sapiens) (UniProt P51449); test: qHTS assay to identify small molecule antagonists of the retinoid-related orphan receptor gamma (ROR-gamma) signaling pathway (AID 1159521; note: nearly all actives have a fitted effect of over 50% in size; note: potency is the fitted concentration of half-maximal effect)
Procedure, shortened: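 Tet-on RORγ CHO cells carrying a ROR response element–luciferase reporter were pretreated with compounds for 2 h, then induced with 1 uM (final) doxycycline hyclate for 16 h at 37 C. Antagonism was read as decreased ONE-Glo luminescence.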

[9] = qHTS assay to identify small molecule agonists of the AP-1 signaling pathway - cell viability counter screen (AID 1159525; calls by dose curve; note: nearly all actives have a fitted effect of over 55% in size)
Procedure, shortened: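 AP-1-bla ME-180 cells in Opti-MEM with 0.5% dialyzed FBS, compound exposure 5 h at 37 C in 15-point titration. Viability read in the same wells as ATP content by CellTiter-Glo luminescence, normalised to tetra-n-octylammonium bromide and DMSO controls.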

[10] = qHTS assay to identify small molecule agonists of the AP-1 signaling pathway (AID 1159526; calls by dose curve)

Measured: Potency

CSCCC=O
inactive: [1] | [2] | [3] | [4] | [5] | [6] | [7] | [8] | [9] | [10]

Cc1cccnc1
inactive: [1] | [2] | [3] | [4] | [5] | [6] | [7] | [8] | [9] | [10]

COc1ccc(Nc2ccccc2)c(C)c1
inactive: [1] | [2] | [3] | [4] | [5] | [6] | [7] | [8] | [9] | [10]

OC[C@H]1O[C@@](CO)(O[C@H]2O[C@H](CO)[C@@H](O)[C@H](O)[C@H]2O)[C@@H](O)[C@@H]1O
inactive: [1] | [2] | [3] | [4] | [5] | [6] | [7] | [8] | [10]

CC1=C(C)S(=O)(=O)CCS1(=O)=O
inactive: [1] | [2] | [3] | [4] | [5] | [6] | [7] | [10]
active: [8] 54.5 µM

O=S1(=O)CC=CC1
inactive: [1] | [2] | [3] | [4] | [5] | [6] | [7] | [8] | [9] | [10]

CCCCCCCCCCCCOCCO
inactive: [1] | [2] | [3] | [4] | [5] | [6] | [7] | [8] | [9] | [10]

COCCCOc1ccnc(CS(=O)c2nc3ccccc3[nH]2)c1C (configuration not stated)
inactive: [1] | [3] | [4] | [5] | [6] | [7] | [8] | [9] | [10]

O=C(O)c1cc(C(=O)O)cc(S(=O)(=O)O)c1
inactive: [1] | [2] | [3] | [4] | [5] | [6] | [7] | [8] | [9] | [10]

c1c[nH]cn1
inactive: [1] | [2] | [3] | [4] | [5] | [6] | [7] | [8] | [9] | [10]

Cc1cccc(O)c1
inactive: [1] | [2] | [3] | [4] | [5] | [6] | [7] | [8] | [9] | [10]

CN(C)CCCN
inactive: [1] | [2] | [3] | [4] | [5] | [6] | [7] | [8] | [9] | [10]

— PubChem BioAssay (Tox21)
